Results: PubChem BioAssay (EPA / NIEHS)
Records with an inconclusive call do not appear. Some compounds were tested as several samples or in several runs, with calls that do not always agree. The source made the active and inactive calls. Rule for the calls, unless noted: active = hit-call score of the fitted dose curve at least 0.9, where 1 is the maximum; inconclusive = response in the unintended direction; inactive = score below 0.9.

What was measured:
[1] = target: Estrogen receptor (Homo sapiens) (UniProt P03372); experiment: OT_ERa_GFPERaERE_0120: Odyssey Thera (OT) 2-hour HeLa Transcription Induction Assay for Estrogen Receptor (AID 2283382)
Sequence of Estrogen receptor (Homo sapiens) (P03372 whole entry, looked up): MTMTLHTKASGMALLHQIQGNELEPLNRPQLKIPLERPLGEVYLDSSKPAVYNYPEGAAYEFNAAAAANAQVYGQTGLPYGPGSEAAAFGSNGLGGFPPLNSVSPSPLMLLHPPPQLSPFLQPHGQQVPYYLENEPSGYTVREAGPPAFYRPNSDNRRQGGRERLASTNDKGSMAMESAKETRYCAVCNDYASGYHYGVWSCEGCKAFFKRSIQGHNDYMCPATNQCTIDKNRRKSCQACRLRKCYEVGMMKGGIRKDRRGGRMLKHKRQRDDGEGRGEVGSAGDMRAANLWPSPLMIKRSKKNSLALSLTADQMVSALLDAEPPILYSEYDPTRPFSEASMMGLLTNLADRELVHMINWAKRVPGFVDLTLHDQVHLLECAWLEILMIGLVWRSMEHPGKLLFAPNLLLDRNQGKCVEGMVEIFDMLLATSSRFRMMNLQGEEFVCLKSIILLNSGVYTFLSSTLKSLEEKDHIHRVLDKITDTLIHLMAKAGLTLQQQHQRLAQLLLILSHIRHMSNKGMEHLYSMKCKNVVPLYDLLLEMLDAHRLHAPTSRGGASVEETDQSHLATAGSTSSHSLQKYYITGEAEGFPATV
Summary of the method: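 Cells (human cervical HeLa) receive compound, incubate 2 hours, then are imaged for fluorescent reporter induction. Images are quantified by high content analysis, and activity is fitted as gain of signal against DMSO.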

[2] = target: Retinoic acid receptor RXR-alpha (Homo sapiens) (UniProt P19793); experiment: OT_NURR1_NURR1RXRa_0480: Odyssey Thera (OT) 8-hour HEK293T Protein Complementation Assay for Nurr1/retinoid X receptor (RXR) (AID 2283385)
Sequence of Retinoic acid receptor RXR-alpha (Homo sapiens) (P19793 whole entry, looked up, the tested form may be a part): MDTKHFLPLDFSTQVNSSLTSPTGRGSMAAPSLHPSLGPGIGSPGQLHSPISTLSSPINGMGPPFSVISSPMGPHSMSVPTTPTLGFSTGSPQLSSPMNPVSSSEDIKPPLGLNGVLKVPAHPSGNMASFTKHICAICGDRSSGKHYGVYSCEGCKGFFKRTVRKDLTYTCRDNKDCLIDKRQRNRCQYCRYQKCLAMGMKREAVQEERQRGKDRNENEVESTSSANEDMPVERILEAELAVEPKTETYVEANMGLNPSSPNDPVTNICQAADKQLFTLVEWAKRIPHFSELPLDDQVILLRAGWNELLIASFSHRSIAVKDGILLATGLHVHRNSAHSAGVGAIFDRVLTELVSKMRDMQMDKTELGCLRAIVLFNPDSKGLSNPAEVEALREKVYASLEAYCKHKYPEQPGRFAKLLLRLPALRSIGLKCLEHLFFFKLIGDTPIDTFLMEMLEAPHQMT
Summary of the method: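 Interaction of bait and prey reconstitutes a functional reporter, whose fluorescence was measured in HEK293T cells dosed with compound for 8 hours. Signal gain relative to DMSO defined the single endpoint.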

[3] = target: Peroxisome proliferator-activated receptor gamma (Homo sapiens) (UniProt P37231); experiment: OT_PPARg_PPARgSRC1_0480: Odyssey Thera (OT) 8-hour Protein-Complementation Assay for Peroxisome Proliferator-activated Receptor Gamma / SRC-1 Co-activator (AID 2283387);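 note: nuclear to cytoplasmic split Venus YFP fluorescence ratio reporting PPARg SRC-1 interaction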
Sequence of Peroxisome proliferator-activated receptor gamma (Homo sapiens) (P37231 whole entry, looked up, the tested form may be a part): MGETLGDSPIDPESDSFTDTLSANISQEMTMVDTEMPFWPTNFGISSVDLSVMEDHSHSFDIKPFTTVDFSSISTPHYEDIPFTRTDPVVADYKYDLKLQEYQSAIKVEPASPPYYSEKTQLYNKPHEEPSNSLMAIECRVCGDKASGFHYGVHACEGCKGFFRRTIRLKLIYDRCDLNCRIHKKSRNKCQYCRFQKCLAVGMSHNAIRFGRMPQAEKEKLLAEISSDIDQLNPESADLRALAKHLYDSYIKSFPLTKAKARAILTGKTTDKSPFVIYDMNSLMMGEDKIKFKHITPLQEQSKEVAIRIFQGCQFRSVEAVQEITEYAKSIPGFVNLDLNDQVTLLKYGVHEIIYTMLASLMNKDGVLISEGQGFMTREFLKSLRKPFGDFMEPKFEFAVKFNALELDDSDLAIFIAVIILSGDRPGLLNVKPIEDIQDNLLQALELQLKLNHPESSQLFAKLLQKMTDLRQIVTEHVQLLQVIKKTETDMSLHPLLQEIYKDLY
Summary of the method: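 Protein-fragment complementation in HEK293T: Venus YFP halves (residues 1-158, 159-239, mutated to IFP1/IFP2) fused to PPARg/SRC-1. 8 h exposure; N/C ratio at 488 nm; DMSO negative control.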

[4] = target: Peroxisome proliferator-activated receptor gamma (Homo sapiens) (UniProt P37231); experiment: OT_PPARg_PPARgSRC1_1440: Odyssey Thera (OT) 24-hour Protein-Complementation Assay for Peroxisome Proliferator-activated Receptor Gamma/ SRC-1 Co-activator (AID 2283388);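 note: nuclear to cytoplasmic ratio of reconstituted Venus YFP fluorescence in fixed imaged cells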
Summary of the method: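 Cells carrying the PPARg/SRC-1 fragment-complementation reporter receive compound for 24 hours, are fixed and counterstained with Draq5, then imaged. Increased nuclear relative to cytoplasmic YFP fluorescence above DMSO baseline indicates binding activity.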

[5] = read-out: Tumor necrosis factor receptor superfamily member 6 (Homo sapiens) (UniProt P25445); experiment: LTEA_HepaRG_FAS: Life Technologies and Expression Analysis (LTEA) Assay for Fas cell surface death receptor (FAS) using HepaRG (AID 2283447; active = hit-call score of the fitted dose curve at least 0.9, where 1 is the maximum; inactive = score below 0.9); details: mRNA level, 48 h; actives raise or lower the signal
Summary of the method: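 Differentiated human HepaRG cells, pre-cultured 48 h, were exposed in duplicate for 48 h to 8-point half-log concentrations (top 100 uM, 0.5% DMSO) in serum-free induction medium; FAS mRNA measured by qRT-PCR, normalized to ACTB/GAPDH/POLR2A, bidirectional fit versus DMSO.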

[6] = read-out: Fatty acid synthase (Homo sapiens) (UniProt P49327); experiment: LTEA_HepaRG_FASN: Life Technologies and Expression Analysis (LTEA) Assay for Fatty Acid Synthase (FASN) using HepaRG (AID 2283448; active = hit-call score of the fitted dose curve at least 0.9, where 1 is the maximum; inactive = score below 0.9); details: mRNA level, 48 h; actives raise or lower the signal
Summary of the method: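 Cells were plated, cultured 48 h, switched to serum-free induction medium, then dosed in duplicate (max 100 uM, half-log dilutions, 0.5% DMSO) for 48 h. RNA was then isolated and FASN quantified by qRT-PCR.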

[7] = read-out: Cyclin D2 (CCND2), CCND2 (gene 894); experiment: LTEA_HepaRG_CCND2: Life Technologies and Expression Analysis (LTEA) Assay for Cyclin D2 (CCND2) using HepaRG (AID 2283449; active = hit-call score of the fitted dose curve at least 0.9, where 1 is the maximum; inactive = score below 0.9;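 note: CCND2 transcript measured by TaqMan qRT-PCR and normalised to three housekeeping genes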); details: mRNA level, 48 h; actives raise or lower the signal
Summary of the method: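 In this HepaRG study, an eight-point concentration series (max 100 uM, 0.5% DMSO) is applied for 48 h. CCND2 mRNA change is derived by qRT-PCR normalised to ACTB, GAPDH and POLR2A.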

[8] = read-out: Cyclin Dependent Kinase Inhibitor 1A (CDKN1A), CDKN1A (gene 1026); experiment: LTEA_HepaRG_CDKN1A: Life Technologies and Expression Analysis (LTEA) Assay for Cyclin Dependent Kinase Inhibitor 1A (CDKN1A) using HepaRG (AID 2283450; active = hit-call score of the fitted dose curve at least 0.9, where 1 is the maximum; inactive = score below 0.9); details: mRNA level, 48 h; actives raise or lower the signal
Summary of the method: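 Gain or loss of CDKN1A transcript is scored by bidirectional fitting against 0.5% DMSO vehicle. Human HepaRG cultures receive chemicals for 48 h across an 8-point series peaking at 100 uM; expression comes from qRT-PCR.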

[9] = target: Estrogen receptor (Homo sapiens) (UniProt P03372); experiment: OT_ERa_GFPERaERE_0480: Odyssey Thera (OT) 8-hour HeLa Transcription Induction Assay for Estrogen Receptor (AID 2283381; active = hit-call score of the fitted dose curve at least 0.9, where 1 is the maximum; inactive = score below 0.9)
Summary of the method: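 Human cervical HeLa cells were treated for 8 hours, after which ERE-driven GFP induction was measured by fluorescence microscopy; increases over DMSO baseline defined activity.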

[10] = CEETOX_H295R_OHPREG: CeeTox H295R High-throughput Steroidogenesis Assay for OH-Pregnenolone (OHPREG) (AID 2283434; active = hit-call score of the fitted dose curve at least 0.9, where 1 is the maximum; inactive = score below 0.9); details: actives raise or lower the signal
Summary of the method: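 Readout: HPLC-MS/MS of 17alpha-hydroxypregnenolone in medium after 48 h chemical exposure of H295R cells pretreated with forskolin. Values fitted bidirectionally relative to DMSO; chemicals reducing viability to 20–70% were retested after 10-fold dilution.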

[11] = CEETOX_H295R_OHPROG: CeeTox H295R High-throughput Steroidogenesis Assay for OH-Progesterone (OHPROG) (AID 2283435; active = hit-call score of the fitted dose curve at least 0.9, where 1 is the maximum; inactive = score below 0.9;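 note: human adrenal H295R cells primed 48 h with 10 µM forskolin; 17alpha-hydroxyprogesterone secreted into medium measured by HPLC-MS/MS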); details: actives raise or lower the signal
Summary of the method: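 Steps: seed H295R cells and adhere overnight; stimulate with 10 uM forskolin for 48 h; replace with chemical-containing medium (0.1% DMSO) for 48 h; extract medium with MTBE; quantify 17alpha-hydroxyprogesterone by reverse-phase C18 HPLC-MS/MS against a 7-point curve.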

[12] = CEETOX_H295R_ANDR: CeeTox H295R High-throughput Steroidogenesis Assay for Androstenedione (ANDR) (AID 2283436; active = hit-call score of the fitted dose curve at least 0.9, where 1 is the maximum; inactive = score below 0.9;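 note: human H295R adrenal cells exposed for 48 h with androstenedione measured in medium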); details: actives raise or lower the signal
Summary of the method: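 Steroidogenesis in H295R adrenal cells after 48 h dosing; androstenedione quantified by LC-MS/MS, with DMSO as negative control and baseline for bidirectional curve fitting.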

[13] = target: Bile acid receptor (Homo sapiens) (UniProt Q96RI1); experiment: OT_FXR_FXRSRC1_0480: Odyssey Thera (OT) 8-hour HEK293T Protein-Complementation Assay for Farnesoid X receptor/SRC-1 Co-activator (AID 2283383)
Sequence of Bile acid receptor (Homo sapiens) (Q96RI1 whole entry, looked up, the tested form may be a part): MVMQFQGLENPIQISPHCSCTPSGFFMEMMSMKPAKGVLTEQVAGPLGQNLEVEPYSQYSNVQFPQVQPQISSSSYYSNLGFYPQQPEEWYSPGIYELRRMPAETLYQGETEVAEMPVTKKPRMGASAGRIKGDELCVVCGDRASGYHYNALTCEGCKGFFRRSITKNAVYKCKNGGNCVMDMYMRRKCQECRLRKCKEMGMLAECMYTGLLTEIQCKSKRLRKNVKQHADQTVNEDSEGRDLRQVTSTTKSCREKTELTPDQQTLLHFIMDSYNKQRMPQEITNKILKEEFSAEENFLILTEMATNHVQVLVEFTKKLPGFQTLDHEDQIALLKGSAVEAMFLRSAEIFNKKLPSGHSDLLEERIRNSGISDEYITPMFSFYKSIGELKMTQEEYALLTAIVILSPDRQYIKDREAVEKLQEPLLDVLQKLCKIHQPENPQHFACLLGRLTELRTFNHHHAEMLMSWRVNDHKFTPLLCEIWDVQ
Summary of the method: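 PCA, HEK293T, 8 h compound exposure; FXR–SRC-1 binding reconstitutes split reporter; fluorescence intensity; positive-direction fit vs DMSO.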

[14] = target: Bile acid receptor (Homo sapiens) (UniProt Q96RI1); experiment: OT_FXR_FXRSRC1_1440: Odyssey Thera (OT) 24-hour HEK293T Protein-Complementation Assay for Farnesoid X receptor/SRC-1 Co-activator (AID 2283384)
Summary of the method: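 Measures ligand-driven FXR–SRC-1 co-activator recruitment in HEK293T via fragment complementation, fluorescence intensity at 24 h. DMSO served as negative control and baseline for gain-of-signal fitting.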

[15] = target: Retinoic acid receptor RXR-alpha (Homo sapiens) (UniProt P19793); experiment: OT_NURR1_NURR1RXRa_1440: Odyssey Thera (OT) 24-hour HEK293T Protein Complementation Assay for Nurr1/retinoid X receptor (RXR) (AID 2283386)
Summary of the method: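 Steps: fragment-tagged Nurr1 and RXRα expressed in HEK293T; compounds added; after 24 h, complemented reporter quantified by fluorescence intensity; signal increase over DMSO fitted as the single endpoint.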

[16] = CEETOX_H295R_11DCORT: CeeTox H295R High-throughput Steroidogenesis Assay for 11-Deoxycortisol (11DCORT) (AID 2283432; active = hit-call score of the fitted dose curve at least 0.9, where 1 is the maximum; inactive = score below 0.9); details: actives raise or lower the signal
Summary of the method: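 Adrenal carcinoma line H295R, run per OECD 456 with minor changes, was forskolin-stimulated (10 uM, 48 h) before a 48 h chemical exposure at 0.1% DMSO. Secreted 11-deoxycortisol was quantified by HPLC-MS/MS.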

[17] = CEETOX_H295R_CORTIC: CeeTox H295R High-throughput Steroidogenesis Assay for Corticosterone (CORTIC) (AID 2283437; active = hit-call score of the fitted dose curve at least 0.9, where 1 is the maximum; inactive = score below 0.9;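 note: human H295R adrenal cells prestimulated with forskolin before chemical exposure; corticosterone secreted into medium quantified by mass spectrometry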); details: actives raise or lower the signal
Summary of the method: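 Steps: seed H295R, adhere overnight; 10 uM forskolin 48 h; replace with chemical (0.1% DMSO) 48 h; extract medium with MTBE; quantify corticosterone by HPLC-MS/MS; score bidirectionally vs DMSO.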

[18] = CEETOX_H295R_CORTISOL: CeeTox H295R High-throughput Steroidogenesis Assay for Cortisol (AID 2283438; active = hit-call score of the fitted dose curve at least 0.9, where 1 is the maximum; inactive = score below 0.9;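 note: cortisol secreted into medium quantified by LC-MS/MS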); details: actives raise or lower the signal
Summary of the method: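 Cortisol synthesis by H295R cells is measured 48 h after chemical dosing, following a 48 h stimulation with 10 uM forskolin. Hormone is extracted and quantified by HPLC-MS/MS, and activity is fitted bidirectionally against the DMSO control.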

[19] = CEETOX_H295R_DOC: CeeTox H295R High-throughput Steroidogenesis Assay for DOC (AID 2283439; active = hit-call score of the fitted dose curve at least 0.9, where 1 is the maximum; inactive = score below 0.9); details: actives raise or lower the signal
Summary of the method: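 Steps: seed H295R, adhere overnight; 10 uM forskolin 48 h; replace with chemical medium (0.1% DMSO) 48 h; collect medium, MTBE extraction, HPLC-MS/MS for DOC. Viability then checked by MTT; cytotoxic chemicals diluted until viability ≥70%.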

Measured: AC50

Sequence of Fatty acid synthase (Homo sapiens) (P49327 whole entry, looked up): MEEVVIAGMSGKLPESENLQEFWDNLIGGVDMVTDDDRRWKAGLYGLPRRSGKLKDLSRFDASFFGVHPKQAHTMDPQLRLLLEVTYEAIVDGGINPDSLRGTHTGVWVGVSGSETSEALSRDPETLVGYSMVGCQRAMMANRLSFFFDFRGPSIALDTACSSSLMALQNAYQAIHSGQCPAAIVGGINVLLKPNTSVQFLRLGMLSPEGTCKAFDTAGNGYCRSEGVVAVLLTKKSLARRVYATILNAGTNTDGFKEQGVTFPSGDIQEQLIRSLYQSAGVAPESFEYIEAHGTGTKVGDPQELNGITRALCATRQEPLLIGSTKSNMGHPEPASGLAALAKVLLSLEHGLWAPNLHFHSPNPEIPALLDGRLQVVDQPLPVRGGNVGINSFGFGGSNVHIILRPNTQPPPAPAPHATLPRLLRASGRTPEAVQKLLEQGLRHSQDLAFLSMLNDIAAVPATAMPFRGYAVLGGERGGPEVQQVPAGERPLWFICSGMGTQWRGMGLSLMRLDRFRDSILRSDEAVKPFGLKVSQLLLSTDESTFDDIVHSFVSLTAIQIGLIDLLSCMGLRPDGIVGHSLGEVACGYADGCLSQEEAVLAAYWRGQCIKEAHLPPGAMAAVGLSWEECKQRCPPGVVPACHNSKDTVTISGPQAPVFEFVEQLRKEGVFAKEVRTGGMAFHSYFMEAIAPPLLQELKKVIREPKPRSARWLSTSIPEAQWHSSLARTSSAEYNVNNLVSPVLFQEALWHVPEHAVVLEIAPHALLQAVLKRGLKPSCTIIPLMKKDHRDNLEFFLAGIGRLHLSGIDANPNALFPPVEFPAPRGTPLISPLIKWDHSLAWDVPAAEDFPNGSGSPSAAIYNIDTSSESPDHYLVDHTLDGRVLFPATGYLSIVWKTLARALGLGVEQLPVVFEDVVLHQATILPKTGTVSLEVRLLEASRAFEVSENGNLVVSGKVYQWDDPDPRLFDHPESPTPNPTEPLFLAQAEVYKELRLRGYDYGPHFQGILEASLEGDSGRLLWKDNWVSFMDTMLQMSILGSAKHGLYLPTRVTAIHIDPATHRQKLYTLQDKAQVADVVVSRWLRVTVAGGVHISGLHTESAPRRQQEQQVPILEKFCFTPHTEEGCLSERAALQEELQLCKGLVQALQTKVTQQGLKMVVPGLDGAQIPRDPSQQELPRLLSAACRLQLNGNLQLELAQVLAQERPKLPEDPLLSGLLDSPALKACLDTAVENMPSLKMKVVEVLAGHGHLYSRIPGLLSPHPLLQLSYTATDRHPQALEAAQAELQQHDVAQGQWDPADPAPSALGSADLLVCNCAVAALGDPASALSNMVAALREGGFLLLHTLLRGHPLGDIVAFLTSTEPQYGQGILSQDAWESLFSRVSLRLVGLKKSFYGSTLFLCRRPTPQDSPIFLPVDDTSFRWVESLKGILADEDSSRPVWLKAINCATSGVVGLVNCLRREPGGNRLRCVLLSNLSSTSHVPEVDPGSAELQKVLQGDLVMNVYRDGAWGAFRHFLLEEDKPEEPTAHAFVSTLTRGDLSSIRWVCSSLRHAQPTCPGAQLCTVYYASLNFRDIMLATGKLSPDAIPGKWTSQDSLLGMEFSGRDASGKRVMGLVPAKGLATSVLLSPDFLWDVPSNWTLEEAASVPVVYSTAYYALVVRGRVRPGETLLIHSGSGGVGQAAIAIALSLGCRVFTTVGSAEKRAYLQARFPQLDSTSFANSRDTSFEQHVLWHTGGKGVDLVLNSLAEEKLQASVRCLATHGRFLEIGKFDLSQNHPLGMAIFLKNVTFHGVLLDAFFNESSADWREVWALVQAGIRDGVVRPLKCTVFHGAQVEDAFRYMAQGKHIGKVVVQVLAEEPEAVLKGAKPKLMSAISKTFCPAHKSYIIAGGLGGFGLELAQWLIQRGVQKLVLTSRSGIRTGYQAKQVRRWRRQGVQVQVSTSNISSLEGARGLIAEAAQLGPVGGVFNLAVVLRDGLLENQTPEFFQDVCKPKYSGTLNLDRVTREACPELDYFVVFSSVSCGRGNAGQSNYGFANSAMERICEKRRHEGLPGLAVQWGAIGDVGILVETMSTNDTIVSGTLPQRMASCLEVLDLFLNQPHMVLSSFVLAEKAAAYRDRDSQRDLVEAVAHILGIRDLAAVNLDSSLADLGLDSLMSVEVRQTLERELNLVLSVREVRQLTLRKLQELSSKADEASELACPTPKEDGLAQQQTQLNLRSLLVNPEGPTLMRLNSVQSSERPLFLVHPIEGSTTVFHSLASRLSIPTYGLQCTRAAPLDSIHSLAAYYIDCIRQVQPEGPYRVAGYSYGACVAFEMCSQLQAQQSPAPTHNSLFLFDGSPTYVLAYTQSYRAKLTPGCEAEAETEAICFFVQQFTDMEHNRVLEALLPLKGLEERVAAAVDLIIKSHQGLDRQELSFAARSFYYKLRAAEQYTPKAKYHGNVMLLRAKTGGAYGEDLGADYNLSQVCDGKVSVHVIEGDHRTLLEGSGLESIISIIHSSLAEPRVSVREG

O=C(OCCCCCOC(=O)c1ccccc1)c1ccccc1
active: [2] 72.2 µM | [5] 1.08 µM | [7] 2.48 µM
inactive: [1] | [2] | [3] | [4] | [6] | [8]

CCOc1ccc2c(c1)C(C)=CC(C)(C)N2
inactive: [9] | [2] | [3] | [4] | [10] | [5] | [6] | [7]
active: [11] 2.44 µM | [12] 36.4 µM | [8] 50 µM

CCCCCCCCCCC
inactive: [9] | [2] | [3] | [4] | [5] | [6] | [7] | [8]

CC(=O)OC/C=C(\C)CCC=C(C)C
inactive: [9] | [2] | [3] | [4] | [5] | [6] | [7] | [8]

CCCCC(CC)COC(=O)CC(C(=O)OCC(CC)CCCC)S(=O)(=O)O (stereo unspecified)
active: [9] 22.8 µM | [5] 83.5 µM | [6] 80.5 µM
inactive: [2] | [3] | [4] | [7] | [8]

CCCCCCCCCCCCCCCC
inactive: [9] | [3] | [4] | [5] | [6] | [7] | [8]

Nc1ccc(S(=O)(=O)c2ccc(N)cc2)cc1
active: [11] 30.5 µM
not listed: [9] | [12] | [16] | [17] | [18] | [19]
inactive: all other assays above

CCCCCCCCCCCCCCCCCC(=O)O
inactive: [9] | [2] | [15] | [3] | [4] | [5] | [6] | [7] | [8]

CNC(=O)[C@H]1O[C@@H](n2cnc3c(NCc4cc(Cl)ccc4OCc4cc(C)no4)ncnc32)[C@H](O)[C@@H]1N
inactive: [1] | [13] | [2] | [15] | [3] | [4] | [5] | [6] | [7] | [8]

Cc1ccc(C(C)C)c(O)c1
inactive: [1] | [2] | [15] | [3] | [4] | [5] | [6] | [7] | [8]

Cc1cc(NC(=O)C(=O)O)cc(C)c1Oc1ccc(O)c2c1CCC2
active: [11] 35 µM | [17] 34.1 µM | [19] 37.6 µM
not listed: [3] | [4] | [7] | [9] | [12]
inactive: all other assays above
